Compound activity (PubChem BioAssay)
IL1B secr inh: blocks inflammasome-driven IL-1 beta release | THP-1 LPS/ATP IL-1B secretion, AlphaLISA, 16 h; hits give low values | activity change, % at 57.5 µM | 360,000 compounds, 4.7% hits | AID 743279; in the data active means activity change below about -50%; inconclusive means mostly about -30% to -49%; further: on the % scale 0 is the no-effect control and ±100 the full control effect
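Secreted IL-1B measured by AlphaLISA bead assay after 16 h compound exposure of THP-1 cells; compounds (final up to 57.5 uM) added 1 h before LPS (250 ng/mL) and ATP (1.25 mM) stimulation; lower signal means less secretion.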
DRD3 antagonist: antagonists of human D3 dopamine receptor. max response, negative = inhibition, %. D3R cells, DiscoveRx beta-arrestin luminescence, antagonist mode; hits give low values. AID 652054. 360,000 compounds, 2.5% hits; in the data active means max response below about -50%; inconclusive means no clear call, values can overlap the other calls; further: on the % scale 0 is the no-effect control and ±100 the full control effect
Target sequence (P35462 whole entry, looked up): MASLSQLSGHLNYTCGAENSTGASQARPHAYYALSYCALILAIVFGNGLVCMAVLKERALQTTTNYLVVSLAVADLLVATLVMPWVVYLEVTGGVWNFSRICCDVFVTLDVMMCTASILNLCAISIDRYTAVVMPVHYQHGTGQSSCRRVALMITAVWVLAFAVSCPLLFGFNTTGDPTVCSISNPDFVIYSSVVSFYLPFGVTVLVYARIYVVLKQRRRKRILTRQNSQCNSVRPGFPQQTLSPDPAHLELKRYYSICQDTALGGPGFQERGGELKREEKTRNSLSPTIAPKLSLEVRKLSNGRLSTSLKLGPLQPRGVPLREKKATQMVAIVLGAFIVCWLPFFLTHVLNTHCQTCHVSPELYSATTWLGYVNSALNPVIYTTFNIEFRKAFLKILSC
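Cells plated overnight at 1500 cells/well, then exposed to library compounds with dopamine controls for 90 minutes at 37 degrees C. DiscoveRx reagent added for 30–60 minutes at room temperature; luminescence read, quantitative HTS format.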
TDP1 cell CPT: DT40-hTDP1 cell growth loss with CPT; chicken DT40 Tdp1-/-;hTDP1 cells + 20 nM CPT, ATP luminescence, 48 h; 420,000 compounds, 12% hits; Potency, µM (highest dose often 46.2 µM), inactives show at the highest dose activity change, negative = growth inhibition, usual class: inhibitors; further: potency means the concentration at half of the fitted maximal effect; on the % scale 0 is the no-effect control and ±100 the full control effect; nearly all actives have a fitted effect of over 55% in size
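Cell growth measured by CellTiter-Glo luminescence after a minimum 48 h, 37 C compound exposure with 20 nM CPT in Tdp1-knockout DT40 cells stably expressing hTDP1, seeded 400/well; qHTS titration format.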
ClpP mod: qHTS Assay for Activators of ClpP; ATP-dependent Clp protease proteolytic subunit (Bacillus subtilis (strain 168)), P80244; purified B. subtilis ClpP, FRET peptide cleavage, 20 min; Potency, µM (highest dose often 57.5 µM), without a hit: top-dose activity change, negative = active; 340,000 compounds, 1.9% hits; active means well fitted falling curve with a large enough effect; inconclusive means small, poorly fitted or top-dose-only effect; inactive means no such curve, though single readings can be large or run the other way; further: potency means the concentration at half of the fitted maximal effect; the source files actives as falling curves though it sought activators and does not explain the sign; nearly all actives have a fitted effect of over 65% in size
Target sequence (P80244 whole entry, looked up): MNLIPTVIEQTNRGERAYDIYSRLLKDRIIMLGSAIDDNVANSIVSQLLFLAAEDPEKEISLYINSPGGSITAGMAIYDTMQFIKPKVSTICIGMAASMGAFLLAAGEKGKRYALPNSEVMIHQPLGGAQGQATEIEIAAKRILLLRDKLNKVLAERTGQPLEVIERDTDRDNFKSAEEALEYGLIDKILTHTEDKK
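Buffer: 100 mM Tris/HCl pH8, 100 mM KCl, 0.05% low protease BSA, 2.5% glycerol, 0.01% Tween-20. ClpP 10 microg/mL final; 20 min RT; delta FRET normalized to ADEP and DMSO controls.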
DRD3 agonist: D3 dopamine receptor (human) agonism. P35462. D3R DiscoveRx beta-arrestin cells, luminescence, 90 min. max activation, %. 410,000 compounds, 0.58% hits. AID 652048; in the data active means max activation above about 30%; further: 0% is about no effect
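Cells at 1500/well, incubated overnight, then treated with pinned compounds (dopamine as control) for 90 min at 37 degrees C. DiscoveRx reagent added for 30 - 60 minutes at room temperature; luminescence read.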
TDP1 cell noCPT: qHTS for Inhibitors of human tyrosyl-DNA phosphodiesterase 1 (TDP1): qHTS in cells in absence of CPT | DT40 Tdp1-/- hTDP1 cells, no CPT, ATP luminescence, 48 h | 420,000 compounds, 15% hits | Potency, µM (doses to about 46.2 µM), for inactives: at the highest dose activity change, negative = growth inhibition, actives largely listed as inhibitors; further: potency means the concentration at half of the fitted maximal effect; on the % scale 0 is the no-effect control and ±100 the full control effect; nearly all actives have a fitted effect of over 55% in size
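Luminescent ATP content (CellTiter-Glo) served as the growth readout. Knockout chicken DT40 cells expressing human TDP1 were exposed to compounds without camptothecin for a minimum 48 hr at 37 °C.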
An asterisk follows results filed as active. Shown are actives, neighbours in structure and some others; about 21% of the full set was active somewhere. Unless noted, the call rests on the fitted dose curve; in most records, active means well fitted inhibition curve with a large enough effect; inconclusive means small, poorly fitted or top-dose-only effect; inactive means flat fitted curve, though single readings scatter.

How did COc1cccc(C(C)(O)c2nc(-c3ccc(N(C)C)cc3)cs2)c1 (configuration not stated) do in these assays?
IL1B secr inh: -19; DRD3 antagonist: 0; TDP1 cell CPT: 18µM*; ClpP mod: -7%; DRD3 agonist: -4; TDP1 cell noCPT: 21µM*

What do the screens show for `COc1ncnc2c1NC1=C(S2)C(=NCCC(=O)O)CC(C)(C)C1`?
IL1B secr inh: 23; DRD3 antagonist: -29; TDP1 cell CPT: -5%; ClpP mod: inconclusive; DRD3 agonist: 0; TDP1 cell noCPT: -24%

Results for COc1cccc2c(=O)n(CC(=O)Nc3ccc(F)cc3)ccc12 ?
IL1B secr inh: -21; DRD3 antagonist: -8; TDP1 cell CPT: -10%; ClpP mod: inconclusive; DRD3 agonist: -5; TDP1 cell noCPT: -17%

What do the screens show for `CCCS(=O)(=O)N1CC(=O)N(c2ccccc2C)C(C)(C(=O)NC2CCCCC2)C1` (configuration not stated)?
TDP1 cell CPT: -13%; ClpP mod: 2%; DRD3 agonist: 4; TDP1 cell noCPT: -1%

Results for CCc1cccc(NC(=O)CCS(=O)(=O)c2ccc3nc(C)sc3c2)c1 ?
TDP1 cell CPT: inconclusive; ClpP mod: -1%; DRD3 agonist: 9; TDP1 cell noCPT: inconclusive

How did Cc1ccc(NC(=O)COC(=O)CNC(=O)c2cccs2)cc1S(=O)(=O)N1CCOCC1 do in these assays?
IL1B secr inh: -25; DRD3 antagonist: 6; TDP1 cell CPT: 10%; ClpP mod: 1%; DRD3 agonist: -18; TDP1 cell noCPT: 15%

What do the screens show for `CCOc1cc2[nH]c(=O)n(CCCCC(=O)N3CCN(c4ccc(OC)cc4)CC3)c(=O)c2cc1OCC`?
TDP1 cell CPT: 16µM*; ClpP mod: -3%; DRD3 agonist: 1; TDP1 cell noCPT: 9.2µM*

Results for CC(=O)c1cccc(CN2CCN(Cc3ccc(C)cc3)C(CCO)C2)c1 (configuration not stated) ?
IL1B secr inh: -5; DRD3 antagonist: -74*; TDP1 cell CPT: inconclusive; ClpP mod: -2%; DRD3 agonist: -22; TDP1 cell noCPT: -17%

What do the screens show for `Cc1cc(NC(=O)CCNS(=O)(=O)c2ccc3c(c2)CCCC(=O)N3)ccc1Br`?
ClpP mod: 1%; DRD3 agonist: -21

How did CN(C)c1ncc2ncc(=O)n(Cc3ccc(F)cc3)c2n1 do in these assays?
TDP1 cell CPT: 10µM*; TDP1 cell noCPT: 21µM*

What do the screens show for `C=CCCCCCCCCC(=O)O`?
TDP1 cell CPT: -4%; DRD3 agonist: 8; TDP1 cell noCPT: 7%

Results for O=C(CSc1ncccc1C(=O)O)Nc1ccc2c(c1)OCCO2 ?
IL1B secr inh: -2; DRD3 antagonist: 6; TDP1 cell CPT: 0%; ClpP mod: -2%; DRD3 agonist: 6; TDP1 cell noCPT: 24%

How did COc1cc(C(=O)N2CCNC(=O)C2CC(=O)Nc2ccc(C)c(C)c2)cc(OC)c1OC (configuration not stated) do in these assays?
TDP1 cell CPT: -1%; ClpP mod: 1%; DRD3 agonist: 8; TDP1 cell noCPT: -18%

Results for CCCCNC(=O)C1(C)CCCCN1C(=O)c1cc(-c2ccccc2)cs1 (configuration not stated) ?
IL1B secr inh: 33; DRD3 antagonist: 2; TDP1 cell CPT: 13µM*; ClpP mod: -3%; DRD3 agonist: -1; TDP1 cell noCPT: 8.2µM*

How did Cc1cc2c(NC(=O)Nc3ccc(C(F)(F)F)cc3)cccc2nn1 do in these assays?
IL1B secr inh: -55*; DRD3 antagonist: 21; TDP1 cell CPT: inconclusive; ClpP mod: -1%; DRD3 agonist: 6; TDP1 cell noCPT: inconclusive

What do the screens show for `CCOC(=O)C1CCN(c2cc3c(cc2NC(=O)c2ccccc2F)n(C)c(=O)n3C)CC1`?
IL1B secr inh: 56; DRD3 antagonist: 4; TDP1 cell CPT: -24%; ClpP mod: -7%; DRD3 agonist: 5; TDP1 cell noCPT: -15%

Results for CCOC(=O)C1(CC2CC2)CCN(Cc2cn[nH]c2-c2cccc(F)c2)CC1 ?
IL1B secr inh: -8; DRD3 antagonist: 12; TDP1 cell CPT: inconclusive; ClpP mod: 0%; DRD3 agonist: -3; TDP1 cell noCPT: 18µM*

What do the screens show for `COc1ccc(CCNC(=O)Cn2c(=O)c3cccn3c3ccccc32)cc1OC`?
TDP1 cell CPT: inconclusive; ClpP mod: -1%; DRD3 agonist: 0; TDP1 cell noCPT: 23µM*

What do the screens show for `C/C(=N\NC(=S)Nc1ccccc1C)c1ccc(O)cc1`?
IL1B secr inh: -2; DRD3 antagonist: -16; TDP1 cell CPT: inconclusive; DRD3 agonist: -1; TDP1 cell noCPT: inconclusive

Results for COC(=O)C(Cc1ccccc1)NC(=O)CCNC(=O)c1ccco1 (configuration not stated) ?
IL1B secr inh: -4; DRD3 antagonist: 6; TDP1 cell CPT: 4%; DRD3 agonist: 11; TDP1 cell noCPT: -5%

What do the screens show for `CCOC(=O)CNC(=O)CSc1nc(-c2ccc(C)cc2)ns1`?
IL1B secr inh: -152*; DRD3 antagonist: -6; TDP1 cell CPT: -6%; DRD3 agonist: -6; TDP1 cell noCPT: -20%

How did CC(=O)Nc1ccc(OC(=O)c2ccccc2OC(C)=O)cc1 do in these assays?
TDP1 cell CPT: 0%; DRD3 agonist: -5; TDP1 cell noCPT: -28%

Results for CCc1c(C)nc2nc(SCc3ccccc3)[nH]n2c1=O ?
IL1B secr inh: 47; DRD3 antagonist: 3; TDP1 cell CPT: 8%; DRD3 agonist: 3; TDP1 cell noCPT: inconclusive

Results for O=C(/C=C/c1ccco1)Oc1cccc2cccnc12 ?
IL1B secr inh: -94*; DRD3 antagonist: -11; TDP1 cell CPT: inconclusive; ClpP mod: 1%; DRD3 agonist: -4; TDP1 cell noCPT: inconclusive

How did CCC(=O)C1CCCN(C(=O)CCc2nnc(C3(c4ccc(Cl)cc4)CCC3)o2)C1 (configuration not stated) do in these assays?
IL1B secr inh: 1; DRD3 antagonist: 4; TDP1 cell CPT: 23µM*; ClpP mod: 2%; DRD3 agonist: -1; TDP1 cell noCPT: inconclusive
